In PubChem BioAssay AID588689 (Southern Research Specialized Biocontainment Screening …, 2011):
Out of some 340,000 compounds screened, about 1,000 (0.29%) were called active. Cut-off read from the data, not from the text of the source: inconclusive = inhibition above about 29% without an active follow-up result; inactive = below that. A selection follows. Results with a measured potency or affinity are listed apart.

Biological target: Genome polyprotein (Dengue virus type 2 (strain 16681-PDK53)) (UniProt P29991)
Assay: Dengue-2 NS5 methyltransferase inhibitors, primary screen, biochemical, confirmation dose response (AID 588689)
Settings: Dengue-2 NS5 methyltransferase capping enzyme assay, at 25 µM, stronger effect = higher value
[1] = measured here: pilot screen replicate inhibition

SMILES	inhibition	inhibition [1] [%]
CCCCOc1ccc(-c2cnc3ccccc3n2)cc1	1.6% (inactive)	
Cc1cc(N2CCC(C(=O)NCC3CC3)CC2)nc(-c2ccccc2)n1	-10.6% (inactive)	
COC(=O)N(C)C[C@H]1OCc2cnnn2CCCC(=O)N([C@@H](C)CO)C[C@@H]1C	0% (inactive)	
CC1=NOC(=O)/C1=C\c1ccc(-c2cccc(Cl)c2)o1	6.14% (inactive)	
CC1=NOC(=O)/C1=C\c1ccc(-c2ccc(Br)cc2)o1	24.5% (inactive)	
CC1(C)OC(=O)C(=Cc2ccc(-c3ccc(Cl)c(C(=O)O)c3)o2)C(=O)O1	-35.6% (inactive)	
CC1=NOC(=O)/C1=C\c1ccc(-c2ccccc2Br)o1	3.96% (inactive)	
CC1=NOC(=O)/C1=C/c1ccc(-c2ccc(Cl)cc2)o1	19% (inactive)	
CC(C)N1C(=O)S/C(=C\c2ccc(-c3ccc(Cl)c(C(=O)O)c3)o2)C1=O	9.54% (inactive)	
CC(=O)N(c1ccccc1)c1nc2ccccc2s1	-3.1% (inactive)	
O=C(CNCc1ccccc1Cl)Nc1ccc(C(=O)N2CCCCC2)cc1	-14.1% (inactive)	
CNC(=O)c1ccsc1NC(=O)CS(=O)(=O)c1ccc(F)cc1	-0.55% (inactive)	
CCN1CCN(CCCN(Cc2ccco2)C(=S)Nc2cccc(Cl)c2C)CC1	5.26% (inactive)	
Nc1cc(=O)[nH]c(SCC(=O)Nc2cccnc2Cl)n1	11.6% (inactive)	
O=C1OC(c2ccccc2)=N/C1=C/c1cccc(OC(=O)c2cccs2)c1	6.35% (inactive)	
COc1ccc(-n2c(C)cc(/C=C3\C(=O)NN(c4ccccc4)C3=O)c2C)cc1	3.87% (inactive)	
O=C1NN(c2ccc(Br)cc2)C(=O)/C1=C\c1ccc(O)cc1O	-25.4% (inactive)	
Cc1cc(/C=C2\C(=O)NN(c3ccccc3)C2=O)c(C)n1-c1ccccc1O	2.89% (inactive)	
COc1cc(/C=C2/C(=O)NN(c3ccccc3)C2=O)cc(Br)c1O	-40.3% (inactive)	
COc1cc(C=C2C(=O)c3ccccc3C2=O)cc(OC)c1	18% (inactive)	
COc1cccc(/C=C2\CCc3ccccc3C2=O)c1	1.96% (inactive)	
N#C/C(=C\c1cccc(OC(=O)c2cccs2)c1)C(N)=O	-25% (inactive)	
COc1cccc(/C=C2/NC(=O)N(CC(=O)Nc3ccc(C)cc3)C2=O)c1OCc1cccc(C(=O)O)c1	-3.96% (inactive)	

SMILES	inhibition	inhibition [1] [%]
Cc1ccc2nc(-c3ccccc3)cc(C(=O)N3CCc4ccccc4C3)c2c1	-5.47% (inactive)	
NC(N)=N/N=C/c1ccc(OCc2ccccc2Cl)cc1	-0.7% (inactive)	
Cc1ccc(-c2nc3c(c(=O)c4ccccc4n3C)c(=O)n2-c2ccc(F)cc2)cc1	0.78% (inactive)	
CCc1ccc(C(=O)C(C)OC(=O)c2nc3nc(C)cc(C)n3n2)cc1 (stereo not given)	-7.33% (inactive)	
O=C1NN(c2ccccc2)C(=O)/C1=C\c1ccccc1	8.92% (inactive)	
O=C1NN(c2ccccc2)C(=O)C1=Cc1ccccc1	25.9% (inactive)	
COc1cc(/C=C2/C(=O)NN(c3ccc(F)cc3)C2=O)cc(Cl)c1O	-28% (inactive)	
C#CCOc1ccc(/C=C2/C(=O)NN(c3ccc(F)cc3)C2=O)cc1OC	14.3% (inactive)	
COc1ccc2oc(C(=O)OCC(=O)N(C)C3CCS(=O)(=O)C3)c(C)c2c1 (stereo not given)	-8.65% (inactive)	
O=C(CNC(=O)c1ccc(F)cc1)N/N=C/c1cn[nH]c1-c1ccccc1	-12.6% (inactive)	
CN(CC(=O)Nc1ccc(F)cc1)C(=O)CSc1nncs1	-2.59% (inactive)	
CCCCC(=O)Nc1nnc(-c2ccco2)o1	1.48% (inactive)	
CCNS(=O)(=O)c1ccc(NC(=O)Nc2ccc3c(c2)OCO3)cc1	-8.45% (inactive)	
Cc1c(F)cccc1NS(=O)(=O)c1ccc2c(c1)c(C)cc(=O)n2C	-4.58% (inactive)	
O=C1C(Cl)=C(NCCCN2CCOCC2)C(=O)c2ccccc21	17% (inactive)	
O=C1C(Cl)=C(N2CCN(c3ccccc3[N+](=O)[O-])CC2)C(=O)c2ccccc21	3.21% (inactive)	
NC(=O)C1CCN(C2=C(NS(=O)(=O)c3ccc(Cl)cc3)C(=O)c3ccccc3C2=O)CC1	7.95% (inactive)	
CN1CCN(C2=C(NS(=O)(=O)c3ccccc3)C(=O)c3ccccc3C2=O)CC1	7.03% (inactive)	
O=C1C(Cl)=C(NCCN2CCOCC2)C(=O)c2ccccc21	4.52% (inactive)	
NC(=O)C1CCN(C2=C(NS(=O)(=O)c3ccccc3)C(=O)c3ccccc3C2=O)CC1	0.77% (inactive)	
Cc1ccc(C=NNc2ccc([N+](=O)[O-])cn2)cc1	-5.44% (inactive)	
O=S(=O)(c1cc(Cl)ccc1Cl)N1CC2CCCN2c2ccc(C(F)(F)F)cc21 (stereo not given)	-10.5% (inactive)	
Cc1ccc2cc(CCNC(=O)c3cccc([N+](=O)[O-])c3)c(=O)[nH]c2c1C	2.58% (inactive)	

SMILES	inhibition	inhibition [1] [%]
CCCn1c(=O)c2ccccc2n2c(SCC(=O)c3ccc(CC)cc3)nnc12	-1.12% (inactive)	
Cc1cc(CN2CCCC(CNC(=O)c3ccc(F)cc3)C2)cc(C)c1O (stereo not given)	-7.66% (inactive)	
CCCOc1ccc(/C(O)=C2\C(=O)C(=O)N(c3ccccn3)C2c2ccccc2F)cc1C (stereo not given)	22.2% (inactive)	
COc1ccc(C2C(C(C)=O)=C(O)C(=O)N2c2ccccn2)cc1 (stereo not given)	0.65% (inactive)	
CCCOc1ccc(C2C(C(=O)c3cc4ccccc4o3)=C(O)C(=O)N2c2cc(C)on2)cc1 (stereo not given)	27.6% (inactive)	
COc1cccc(C2C(C(=O)c3cc4ccccc4o3)=C(O)C(=O)N2c2cc(C)on2)c1 (stereo not given)	11.6% (inactive)	
Cc1cc(N2C(=O)C(O)=C(C(=O)c3cc4ccccc4o3)C2c2cccc(Br)c2)no1 (stereo not given)	5.32% (inactive)	
C=CCOc1cccc(C2C(C(=O)c3ccc(C)o3)=C(O)C(=O)N2CCN(C)C)c1 (stereo not given)	-3.18% (inactive)	
CCCOc1ccc(C2C(C(=O)c3cc4ccccc4o3)=C(O)C(=O)N2c2cc(C)on2)cc1OC (stereo not given)	-3.55% (inactive)	
C=CCOc1cccc(C2C(C(=O)c3ccc(C)o3)=C(O)C(=O)N2Cc2ccncc2)c1 (stereo not given)	-1.6% (inactive)	
COc1cc(C2CC(=O)Oc3cc(O)ccc32)cc(OC)c1OC (stereo not given)	1.65% (inactive)	3.63
C=CCN1CCN(C(c2cc(OC)ccc2OC)c2nnnn2CC2CCCO2)CC1 (stereo not given)	1.37% (inactive)	
COc1ccc(-c2ccc(=O)n(Cc3ccccc3)n2)cc1	-0.78% (inactive)	
C=CCn1c(CC(C)(C)C)nc2ccccc21	-5.1% (inactive)	
Cc1ccc(S(=O)(=O)N2CCCN(C(=O)c3ccc(-n4nccc4C)cc3)CC2)cc1	-5.13% (inactive)	
CCOC(=O)C1CCCN(C(=O)/C(=C/c2ccco2)NC(=O)c2ccccc2)C1 (stereo not given)	-14.3% (inactive)	
CC[n+]1c(/C=C(\C)OC)sc2ccccc21	2.92% (inactive)	
O=C(COC(=O)/C=C/c1ccccc1Cl)NC(=O)NC1CCCC1	-7.24% (inactive)	
COCCNC(=O)CN1C(=O)CSc2ccc(S(=O)(=O)N3CCOCC3)cc21	0.89% (inactive)	
COc1ccc(C(=O)N2CCN(c3ccc(NC(=O)c4ccco4)cc3)CC2)cc1	0% (inactive)	
CC1(C)CC(=O)c2c(O)cc(O)cc2O1	-4.17% (inactive)	
COc1cc(O)c2c(c1)OC(C)(C)CC2=O	-2.94% (inactive)	
N#CCCN(C(=O)COC(=O)CNS(=O)(=O)c1ccc2ccccc2c1)c1ccccc1	1.1% (inactive)	

SMILES	inhibition	inhibition [1] [%]
N#CCc1ccc(NC(=O)Cn2c(=O)oc3ccccc32)cc1	-3.26% (inactive)	-4.87
COc1ccc(S(=O)(=O)N2CCCC2)c(Cl)c1Cl	-8.19% (inactive)	
COc1ccc(OC)c(-c2cc(C(=O)Nc3sc4c(c3C#N)CCC(C)C4)c3ccccc3n2)c1 (stereo not given)	-5.61% (inactive)	
CCC1CCc2c(sc(NC(=O)C3CC=CCC3C(=O)O)c2C#N)C1 (stereo not given)	27.5% (inactive)	
CCC(C)(C)C1CCc2c(sc(NC(=O)c3ccoc3C)c2C(N)=O)C1 (stereo not given)	-3.22% (inactive)	
CC1CCc2c(sc(NC(=O)c3ccccc3C(=O)O)c2C#N)C1 (stereo not given)	-0.74% (inactive)	
COc1ccc(-c2cc(C(=O)Nc3sc4c(c3C#N)CCCC4)c3ccccc3n2)cc1OC	-4.06% (inactive)	
N#Cc1c(NC(=O)C2CC=CCC2C(=O)O)sc2c1CCCCCC2 (stereo not given)	5.78% (inactive)	
CCOc1ccc(-c2cccc(NC(=O)COc3ccc(Cl)cc3)c2)nn1	-5.43% (inactive)	
COc1ccc(/C=C/C(=O)c2cc(Br)ccc2O)cc1OC	0.78% (inactive)	
Cc1cccc(-n2nnnc2SCC(=O)Nc2cccc(S(N)(=O)=O)c2)c1	0% (inactive)	
Cc1ccc(NC(=S)NCC2CCCO2)cc1 (stereo not given)	-18% (inactive)	
C[C@H](CO)N1C[C@H](C)[C@@H](CN(C)Cc2ccc(C(=O)O)cc2)Oc2c(NS(=O)(=O)c3cccs3)cccc2C1=O	2.31% (inactive)	-3.33
CC1(C)CC(=O)C(C#N)=C(NCCCO)C1	-3.49% (inactive)	
CC(C)=NNC1=NC(C)(C)Cc2ccccc21	3.83% (inactive)	
O=C1NC(=S)NC1=Cc1ccc(Cl)cc1Cl	-0.78% (inactive)	
C=CCOC(=O)C(=O)/C=C/c1csc2ccccc12	23.7% (inactive)	
O=C1NC(=S)NC(=O)C1=Cc1ccccc1C(=O)O	1.94% (inactive)	
O=Cc1c(Cl)cccc1Cl	0% (inactive)	
O=C1Nc2ccccc2/C1=C/c1ccccc1Cl	-2.65% (inactive)	
O=C1NC(=O)/C(=C/c2ccccc2Cl)N1	-5.96% (inactive)	
C/C=C/C=C\C(=O)Nc1cccc(C2=NOC3(C2)C[C@H](C(N)=O)N(C(=O)/C=C/C)C3)c1 (stereo not given in full)	-9.17% (inactive)	
CCOC(=O)c1c(S(=O)(=O)N(C)C2CCCCC2)c(C)n(C)c1C	-7.99% (inactive)	
